Common to all, as to assay: PBM; 200 nM protein, PBS
Holding throughout (conditions): dsDNA, one strand shown

The target of test [1] is HESX1 (Homo sapiens, UniProt Q9UBX0 95-180, R165K).
Test [2] concerns the target HESX1 (Homo sapiens, UniProt Q9UBX0 95-180).
Test [3] deals with HESX1 (Homo sapiens, UniProt Q9UBX0 95-180, R109Q).
The target in test [4] is HESX1 (Homo sapiens, UniProt Q9UBX0 95-180, P111T).
For test [5], the target named is HESX1 (Homo sapiens, UniProt Q9UBX0 95-180, F115L).
Test [6] has as its target PRRX1 (Homo sapiens, UniProt P54821 80-166, F113S).
In test [7] the target is PRRX1 (Homo sapiens, UniProt P54821 80-166).
Test [8] deals with ALX4 (Homo sapiens, UniProt Q9H161 200-286).
Test [9] addresses ALX4 (Homo sapiens, UniProt Q9H161 200-286, Q225E).
The target in test [10] is ALX1 (Homo sapiens, UniProt Q15699 118-204, L144V).
Another test addresses SHOX (Homo sapiens, UniProt O15266 103-189, R173C).
The target of test [11] is ALX1 (Homo sapiens, UniProt Q15699 118-204, L144R).
Test [12] has as its target PROP1 (Homo sapiens, UniProt O75360 56-141).
The target of test [13] is PROP1 (Homo sapiens, UniProt O75360 56-141, R99H).
In the next test the target is ALX3 (Homo sapiens, UniProt O95076 139-225, L168Q).
Test [14] deals with PROP1 (Homo sapiens, UniProt O75360 56-141, F88S).
Test [15] concerns the target ALX1 (Homo sapiens, UniProt Q15699 118-204).

Sequence of HESX1 (Homo sapiens, UniProt Q9UBX0 95-180) (Q9UBX0 95-180): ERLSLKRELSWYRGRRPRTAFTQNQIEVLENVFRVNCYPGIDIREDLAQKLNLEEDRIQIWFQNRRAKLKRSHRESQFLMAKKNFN
Sequence of ALX4 (Homo sapiens, UniProt Q9H161 200-286, Q225E) (Q9H161 200-286 Q225E): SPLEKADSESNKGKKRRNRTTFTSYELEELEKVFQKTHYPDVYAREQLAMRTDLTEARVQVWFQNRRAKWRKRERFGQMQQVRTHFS
Sequence of HESX1 (Homo sapiens, UniProt Q9UBX0 95-180, F115L) (Q9UBX0 95-180 F115L): as the sequence (Q9UBX0 95-180) above, with F21L counted along it
Sequence of HESX1 (Homo sapiens, UniProt Q9UBX0 95-180, R109Q) (Q9UBX0 95-180 R109Q): as the sequence (Q9UBX0 95-180) above, with R15Q counted along it
Sequence of PRRX1 (Homo sapiens, UniProt P54821 80-166) (P54821 80-166): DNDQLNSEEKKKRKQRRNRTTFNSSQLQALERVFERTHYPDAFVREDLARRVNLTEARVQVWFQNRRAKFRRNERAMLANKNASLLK
Sequence of ALX4 (Homo sapiens, UniProt Q9H161 200-286) (Q9H161 200-286): as the sequence (Q9H161 200-286 Q225E) above, with E26Q counted along it
Sequence of PRRX1 (Homo sapiens, UniProt P54821 80-166, F113S) (P54821 80-166 F113S): as the sequence (P54821 80-166) above, with F34S counted along it
Sequence of HESX1 (Homo sapiens, UniProt Q9UBX0 95-180, P111T) (Q9UBX0 95-180 P111T): as the sequence (Q9UBX0 95-180) above, with P17T counted along it
Sequence of HESX1 (Homo sapiens, UniProt Q9UBX0 95-180, R165K) (Q9UBX0 95-180 R165K): as the sequence (Q9UBX0 95-180) above, with R71K counted along it
Sequence of ALX1 (Homo sapiens, UniProt Q15699 118-204, L144V) (Q15699 118-204 L144V): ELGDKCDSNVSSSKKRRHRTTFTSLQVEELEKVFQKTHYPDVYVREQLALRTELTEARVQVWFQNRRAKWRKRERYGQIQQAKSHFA
Sequence of ALX1 (Homo sapiens, UniProt Q15699 118-204) (Q15699 118-204): as the sequence (Q15699 118-204 L144V) above, with V27L counted along it
Sequence of ALX1 (Homo sapiens, UniProt Q15699 118-204, L144R) (Q15699 118-204 L144R): as the sequence (Q15699 118-204 L144V) above, with V27R counted along it
Sequence of PROP1 (Homo sapiens, UniProt O75360 56-141, F88S) (O75360 56-141 F88S): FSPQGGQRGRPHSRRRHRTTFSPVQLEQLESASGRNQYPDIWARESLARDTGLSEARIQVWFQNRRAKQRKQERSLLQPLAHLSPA
Sequence of ALX3 (O95076 139-225 L168Q): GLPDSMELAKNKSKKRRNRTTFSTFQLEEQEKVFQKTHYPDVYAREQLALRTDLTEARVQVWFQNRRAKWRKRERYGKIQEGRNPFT
Sequence of PROP1 (Homo sapiens, UniProt O75360 56-141, R99H) (O75360 56-141 R99H): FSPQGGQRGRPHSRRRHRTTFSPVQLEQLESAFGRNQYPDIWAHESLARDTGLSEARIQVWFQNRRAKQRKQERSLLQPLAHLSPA
Sequence of PROP1 (Homo sapiens, UniProt O75360 56-141) (O75360 56-141): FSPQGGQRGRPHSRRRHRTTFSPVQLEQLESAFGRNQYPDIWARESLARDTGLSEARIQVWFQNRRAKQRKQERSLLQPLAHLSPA
Sequence of SHOX (O15266 103-189 R173C): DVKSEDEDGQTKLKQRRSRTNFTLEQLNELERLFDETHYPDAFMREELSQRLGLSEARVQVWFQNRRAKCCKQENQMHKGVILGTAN

As for GTCCTGCA, the binding signal was 6.29 upbm affinity estimate (log intensity, higher = more binding, comparable within an allelic series) with HESX1 [1]; 6.29 upbm affinity estimate (log intensity, higher = more binding, comparable within an allelic series) with HESX1 [2]; 6.46 upbm affinity estimate (log intensity, higher = more binding, comparable within an allelic series) in the test with HESX1 [3]; 6.46 upbm affinity estimate (log intensity, higher = more binding, comparable within an allelic series) with HESX1 [4]; 6.53 upbm affinity estimate (log intensity, higher = more binding, comparable within an allelic series) with HESX1 [5].
GCCGTCGC: the binding signal is 6.39 upbm affinity estimate (log intensity, higher = more binding, comparable within an allelic series) in the test with HESX1 [1]; 9.29 upbm affinity estimate (log intensity, higher = more binding, comparable within an allelic series) with PRRX1 [6]; 6.51 upbm affinity estimate (log intensity, higher = more binding, comparable within an allelic series) with HESX1 [2]; 6.58 upbm affinity estimate (log intensity, higher = more binding, comparable within an allelic series) with HESX1 [3]; 6.45 upbm affinity estimate (log intensity, higher = more binding, comparable within an allelic series) with HESX1 [4]; 6.53 upbm affinity estimate (log intensity, higher = more binding, comparable within an allelic series) with HESX1 [5]. For the same sequence, in the test with PRRX1 [7], the binding signal was 9.58 upbm affinity estimate (log intensity, higher = more binding, comparable within an allelic series).
As to GCCAGCGA, the binding signal is 6.34 upbm affinity estimate (log intensity, higher = more binding, comparable within an allelic series) with HESX1 [1]; 6.55 upbm affinity estimate (log intensity, higher = more binding, comparable within an allelic series) in the test with HESX1 [2]; 6.49 upbm affinity estimate (log intensity, higher = more binding, comparable within an allelic series) with HESX1 [3]; 6.48 upbm affinity estimate (log intensity, higher = more binding, comparable within an allelic series) with HESX1 [4]; 6.56 upbm affinity estimate (log intensity, higher = more binding, comparable within an allelic series) with HESX1 [5].
As for CGCCTAGC, the binding signal with HESX1 [1] is 6.27 upbm affinity estimate (log intensity, higher = more binding, comparable within an allelic series); with PRRX1 [6] it was 9.26 upbm affinity estimate (log intensity, higher = more binding, comparable within an allelic series); with HESX1 [2] it was 6.37 upbm affinity estimate (log intensity, higher = more binding, comparable within an allelic series); in the test with HESX1 [3] it was 6.4 upbm affinity estimate (log intensity, higher = more binding, comparable within an allelic series); with HESX1 [4], 6.38 upbm affinity estimate (log intensity, higher = more binding, comparable within an allelic series); with HESX1 [5], 6.57 upbm affinity estimate (log intensity, higher = more binding, comparable within an allelic series). Moreover, the binding signal with PRRX1 [7] was 9.27 upbm affinity estimate (log intensity, higher = more binding, comparable within an allelic series).
As to AGGTACCT, the binding signal was 6.5 upbm affinity estimate (log intensity, higher = more binding, comparable within an allelic series) with HESX1 [1]; 8.17 upbm affinity estimate (log intensity, higher = more binding, comparable within an allelic series) in the test with ALX4 [8]; 8.34 upbm affinity estimate (log intensity, higher = more binding, comparable within an allelic series) with ALX4 [9]; 6.5 upbm affinity estimate (log intensity, higher = more binding, comparable within an allelic series) with HESX1 [2]; 6.6 upbm affinity estimate (log intensity, higher = more binding, comparable within an allelic series) with HESX1 [3]; 6.54 upbm affinity estimate (log intensity, higher = more binding, comparable within an allelic series) in the test with HESX1 [4]. Moreover, the binding signal with HESX1 [5] was 6.63 upbm affinity estimate (log intensity, higher = more binding, comparable within an allelic series).
With AATTAACC, the binding signal with HESX1 [1] is 11.5 upbm affinity estimate (log intensity, higher = more binding, comparable within an allelic series); with ALX4 [8], 13.6 upbm affinity estimate (log intensity, higher = more binding, comparable within an allelic series); with PRRX1 [6], 11 upbm affinity estimate (log intensity, higher = more binding, comparable within an allelic series); with ALX4 [9], 12.7 upbm affinity estimate (log intensity, higher = more binding, comparable within an allelic series); with HESX1 [2], 11.5 upbm affinity estimate (log intensity, higher = more binding, comparable within an allelic series); in the test with ALX1 [10] it was 11.3 upbm affinity estimate (log intensity, higher = more binding, comparable within an allelic series). In addition, the binding signal with SHOX is 9.27 upbm affinity estimate (log intensity, higher = more binding, comparable within an allelic series); in the test with ALX1 [11], 11.2 upbm affinity estimate (log intensity, higher = more binding, comparable within an allelic series); with PROP1 [12] it was 11.1 upbm affinity estimate (log intensity, higher = more binding, comparable within an allelic series); with HESX1 [3] it was 8.77 upbm affinity estimate (log intensity, higher = more binding, comparable within an allelic series); with PROP1 [13] it was 10.7 upbm affinity estimate (log intensity, higher = more binding, comparable within an allelic series); in the test with ALX3 it was 10.3 upbm affinity estimate (log intensity, higher = more binding, comparable within an allelic series). Also, the binding signal in the test with HESX1 [4] is 10.3 upbm affinity estimate (log intensity, higher = more binding, comparable within an allelic series); with PROP1 [14], 7.52 upbm affinity estimate (log intensity, higher = more binding, comparable within an allelic series); with HESX1 [5], 7.7 upbm affinity estimate (log intensity, higher = more binding, comparable within an allelic series); with ALX1 [15], 12.1 upbm affinity estimate (log intensity, higher = more binding, comparable within an allelic series); with PRRX1 [7], 13.2 upbm affinity estimate (log intensity, higher = more binding, comparable within an allelic series).
Consider CCATAATA, for which the binding signal in the test with HESX1 [1] was 8.68 upbm affinity estimate (log intensity, higher = more binding, comparable within an allelic series); with HESX1 [2], 8.79 upbm affinity estimate (log intensity, higher = more binding, comparable within an allelic series).
Consider CGCGCGAG, for which the binding signal was 6.55 upbm affinity estimate (log intensity, higher = more binding, comparable within an allelic series) with HESX1 [1]; 8.39 upbm affinity estimate (log intensity, higher = more binding, comparable within an allelic series) with ALX4 [8]; 8.37 upbm affinity estimate (log intensity, higher = more binding, comparable within an allelic series) with ALX4 [9]; 6.52 upbm affinity estimate (log intensity, higher = more binding, comparable within an allelic series) with HESX1 [2]; 6.5 upbm affinity estimate (log intensity, higher = more binding, comparable within an allelic series) with HESX1 [3]; 6.55 upbm affinity estimate (log intensity, higher = more binding, comparable within an allelic series) in the test with HESX1 [4]. In the test with HESX1 [5], the binding signal is 6.44 upbm affinity estimate (log intensity, higher = more binding, comparable within an allelic series).
As to CAATAATG, the binding signal with HESX1 [1] was 8.97 upbm affinity estimate (log intensity, higher = more binding, comparable within an allelic series); in the test with HESX1 [2] it was 9.26 upbm affinity estimate (log intensity, higher = more binding, comparable within an allelic series).
For the sequence ATTAAGGA, the binding signal with HESX1 [1] is 8.58 upbm affinity estimate (log intensity, higher = more binding, comparable within an allelic series); with HESX1 [2] it was 9.12 upbm affinity estimate (log intensity, higher = more binding, comparable within an allelic series).
With CACGGCTG, the binding signal is 6.44 upbm affinity estimate (log intensity, higher = more binding, comparable within an allelic series) with HESX1 [1]; 7.95 upbm affinity estimate (log intensity, higher = more binding, comparable within an allelic series) in the test with ALX4 [8]; 7.97 upbm affinity estimate (log intensity, higher = more binding, comparable within an allelic series) with ALX4 [9]; 6.33 upbm affinity estimate (log intensity, higher = more binding, comparable within an allelic series) with HESX1 [2]; 6.21 upbm affinity estimate (log intensity, higher = more binding, comparable within an allelic series) with ALX1 [10]; 6.3 upbm affinity estimate (log intensity, higher = more binding, comparable within an allelic series) with ALX1 [11]. The binding signal with HESX1 [3] is 6.53 upbm affinity estimate (log intensity, higher = more binding, comparable within an allelic series); with HESX1 [4], 6.39 upbm affinity estimate (log intensity, higher = more binding, comparable within an allelic series); with HESX1 [5], 6.49 upbm affinity estimate (log intensity, higher = more binding, comparable within an allelic series); with ALX1 [15], 6.11 upbm affinity estimate (log intensity, higher = more binding, comparable within an allelic series).

These data come from PMC11006913.
